aSyn UTR act = Activators working through SNCA 5'UTR binding (MLPCN); alpha-synuclein 5'UTR reporter, activators screen; activity score, % (tested at 7.5 µM), hits read low; hit rate 7.1% among 300,000; in the data active = activity score below about -60%
* = called active by the depositor. Only a sample is shown.

SMILES	aSyn UTR act
Nc1ccc(NC(=O)c2cccc(C(=O)Nc3ccc(N)cc3Cl)c2)c(Cl)c1	-85.4*
COc1ccc(C2NN=C(c3ccc(C)cc3)S2)cc1 (stereo not drawn)	-171.8*
CCOc1cc(/C=N/Nc2cccc(C(=O)O)c2)ccc1OC(=O)c1ccccc1	97.5
COc1ccc(-c2csc(Nc3ccc(S(N)(=O)=O)cc3)n2)cc1OC	61.7
CCCCN(C)S(=O)(=O)c1ccc(C(=O)N(CCN(C)C)c2nc3ccc(C)cc3s2)cc1	-74.4*
C/C(=N\N=C\c1ccc(N(C)C)cc1)c1cccc([N+](=O)[O-])c1	-68.2*
Cc1ccc(C(=O)Nc2ccsc2C(=O)O)cc1	-141.0*
C=CCOc1nc(-c2ccccc2Cl)nc2ccccc12	72.1
FC(F)(F)c1nnc2c(Sc3ccccc3)nc3ccccc3n12	-102.7*
Cc1cc(N)c2cc(NC(=O)/C=C/c3ccccc3Cl)ccc2n1	106.8
OCc1nc2ccccc2n1CCCOc1ccc(Br)cc1	-104.3*
COc1cc(NC(=O)C/C(C)=N/NC(=O)c2ccccn2)c(OC)cc1Cl	-80.3*
CCCCNC(=O)/C=C/c1cccs1	-86.1*
c1ccc2oc(SCc3cn4ccccc4n3)nc2c1	-111.4*
Cc1cccc(NC(=O)c2ccc(CN3CCN(Cc4ccccc4)CC3)cc2)c1	-76.8*
O=C(NCC(=O)N1CCCCC1)c1ccc(Cl)cc1Cl	-117.0*
C=CCNC(=S)Nc1c(C(=O)OC)[nH]c2cc(OC)ccc12	-90.8*
C=CCSc1nnc(-c2sc(-c3ccccc3)nc2C)n1C	-63.8*
COc1ccc2c(c1)CC/C2=N\OC(=O)c1ccccc1C	-136.4*
Cn1c(O)c(N=Nc2ccc(F)cc2)c2ccccc21	-62.0*
CCCCC(=O)Nc1ccc(NC(=O)c2ccco2)cn1	-74.8*
CC(C)(C)C(=O)NC(=S)Nc1ccc(F)cc1	-84.2*
COc1ccc(OCc2cccc(C(=O)NN)c2)cc1	67.4
Cc1cc([N+](=O)[O-])ccc1NC(=O)/C=C/c1cccs1	-157.6*
CCCN1CCC(=O)N(CCSc2ccccc2)CC1	-115.4*
SMILES	aSyn UTR act
Cc1ccc(N/C=C2/Sc3ccccc3NC2=O)cc1	-175.0*
CC1CCN(C(=O)c2ccc(-c3ccccc3Cl)o2)CC1	-103.6*
COc1ccc(C2=NN(S(C)(=O)=O)C(c3ccc4nccnc4c3)C2)cc1 (stereo not drawn)	-150.5*
N#Cc1ccc(C(=O)NC2=NCCS2)cc1	-140.9*
CC1CCCCN1C(=O)CSc1nnc(-c2ccccc2O)o1 (stereo not drawn)	-83.9*
CCOC(=O)Nc1ccc(NC(=O)c2ccccc2F)cc1	-149.1*
O=C1c2ccc3c4c(ccc(c24)C(=O)N1c1cccc(O)c1)C(=O)N(c1cccc(O)c1)C3=O	68.1
CCN1CC(O)=C(c2nc3ccccc3s2)C1=N	-69.7*
COc1ccc(C(=O)NC(=S)NCC2CCCO2)cc1 (stereo not drawn)	-71.4*
CC(=O)Nc1nc(-c2ccccc2)ns1	-107.9*
COc1ccc(O)c(C(=O)CC(=O)c2ccc(F)cc2)c1	73.3
CCOc1cccc2cc(-c3cn4cc(C)ccc4n3)c(=O)oc12	-83.3*
O=C(Cc1ccccc1)N/N=C/c1ccccc1OCc1ccc(Cl)cc1	-95.2*
CCN(CC)S(=O)(=O)c1cccc(-c2cn3cc(C)ccc3n2)c1	-77.6*
Cc1ccc2c(c1)c(C)c(C)n2CC(O)Cn1nnc2ccccc21 (stereo not drawn)	-70.1*
C/C(=N\Nc1cccc2cccnc12)c1ccc(C)cc1	-170.2*
CCOC(=O)c1sc(NC(=O)c2cncc(Br)c2)nc1C	-105.4*
CCN(CC)S(=O)(=O)c1ccc(N2CCOCC2)c(NC(=O)c2cc(-c3ccccn3)nc3ccccc23)c1	88.4
Cc1cc(C)nc(NC(=O)/C=C/c2ccccc2Cl)n1	-160.5*
O=C(NCC(=O)N1CCN(c2ncccn2)CC1)c1cccs1	-66.5*
COc1cc(O)c(C(=O)/C=C/c2ccccc2)c(OC)c1	-162.7*
NS(=O)(=O)c1ccc(N/N=C/c2cn(-c3ccccc3)nc2-c2cccs2)cc1	-91.5*
CCCCCCCCCCCCCCCC[N+](C)(C)CC	100.9
CCOc1ccc(-c2nnc(-c3ccncc3)o2)cc1	-63.2*
CCc1cc(C=C(Cl)Cl)oc(=O)c1C	-117.2*
SMILES	aSyn UTR act
O=C(CCCN1C(=O)/C(=C/c2ccccc2Cl)SC1=S)NNC(=O)c1ccc(Cl)cc1Cl	71.3
Cc1cc(C(=O)NC2CCCc3c2cnn3-c2cccc(C)c2C)no1 (stereo not drawn)	-117.7*
CCn1c(SCC(=O)Nc2ccc(C(C)=O)cc2)nc2ccccc21	-70.0*
C[C@@H]1CC=C[C@H]2[C@H]1C(=O)N(Cc1ccccc1)[C@H]2c1ccc(-c2cc3ccccc3s2)cc1F	-137.7*
COc1ccc(C(=O)CNc2cccc(F)c2)cc1	-101.2*
Nc1nonc1-n1nnc(C(=O)N/N=C/c2ccc(OCc3ccccc3F)cc2)c1CNc1ccccc1	-74.8*
CCOC(=O)c1cccc(NC(=O)c2cc3ccccc3o2)c1	-110.3*
COc1ccc(NCC(=O)Nc2ccccc2C#N)cc1Cl	-67.9*
O=C(CCS(=O)(=O)c1ccccc1)N(CCCN1CCOCC1)c1nc2ccc(F)cc2s1	-131.7*
CC(NC(=O)CCc1nnc(Cc2cccc(C(F)(F)F)c2)o1)C1CC1 (stereo not drawn)	-77.1*
COc1cccc(NC(=O)Nc2nc(SC)ns2)c1	-151.1*
CC1CCN(CCNC(=O)c2ccc3c(=O)n(Cc4ccc(Cl)cc4)c(=S)[nH]c3c2)CC1	98.1
COc1ccc(-c2nnn(Cc3ccccc3F)n2)cc1	-206.7*
COCn1c(-c2cccc(Br)c2)nc2ccccc21	-63.3*
Cc1cc(NC(=O)Nc2ccccc2F)ccc1Br	-242.9*
Cn1c(SC/C=C/c2ccccc2)nnc1-c1cnccn1	-63.2*
CC(=O)Nc1cc[n+](C(C)C(=O)c2ccc(Cl)cc2)cc1 (stereo not drawn)	51.4
COc1ccc(C(=O)NC2=NCCS2)cc1	-90.9*
Cn1cccc1-c1nc2ccccc2[nH]1	-114.1*
COc1ccccc1NC(=O)c1ccc2nc(C)sc2c1	-104.6*
C(=C\c1ccco1)/c1nc2ccccc2[nH]1	-140.6*
COc1ccc2oc(=Nc3cc(F)ccc3F)c(C(N)=O)cc2c1	-176.0*
O=C(NC1CC1)c1cc2c(s1)-c1ccccc1OC2	-82.4*
COc1ccc2nc3cc(Cl)ccc3c(Nc3cc(CN4CCCC4)c(O)c(CN4CCCC4)c3)c2n1	104.4
Cc1c(C(=O)NC2CCC(C)CC2)oc2ccccc12 (stereo not drawn)	-143.0*
SMILES	aSyn UTR act
Oc1c(C=Nc2ccccc2)sc2ccccc12	-65.2*
Nc1[nH]c(N=NC(=O)c2ccc(F)cc2)c2ccccc12	-147.1*
COC(=O)c1oc2ccc(OC)cc2c1N	-76.1*
Cc1ccc(C(=O)N/N=C/c2ccc(-c3cccc(C(F)(F)F)c3)o2)cn1	65.2
O=C(Nc1ccc2oc(-c3ccccc3F)nc2c1)c1ccc([N+](=O)[O-])o1	-142.3*
CCOc1ccc(-c2cnc3ccccc3n2)cc1	92.2
O=C(NC(=S)Nc1ccc(CN2CCOCC2)cc1)c1ccc2c(c1)OCCO2	-116.2*

Bioassay records as filed in PubChem BioAssay.
